Results on 18 compounds are retold here after PubChem BioAssay (NCATS).

Test [1] deals with Aldehyde dehydrogenase, mitochondrial (Homo sapiens) (UniProt P05091). Briefly: qHTS for Inhibitors of the Aldehyde Dehydrogenase Family (ALDH2) Primary screen (AID 2061308).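 Note: plate controls were vehicle for no effect and reference inhibitor for full effect; nearly all actives have a fitted effect of over 55% in size.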 A general note: qHTS replaces the single test concentration by a dilution series.
The target in test [2] is Retinaldehyde dehydrogenase 3 (Homo sapiens) (UniProt P47895). The test is described as follows: qHTS for Inhibitors of the Aldehyde Dehydrogenase Family (ALDH1A3) Primary screen (AID 2061315).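 Note: plate controls were DMSO vehicle for no effect and reference inhibitor for full effect.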
A short description of test [3]: BET inhibitor-based combinations targeting novel dependencies in MECOM-rearranged (r) AML: SET-2 cell line (AID 2202231).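 For viability: plate controls were DMSO treated cells for no effect and wells without cells for full effect.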 Note: nearly all actives have a fitted effect of over 35% in size. Note: potency is the fitted concentration of half-maximal effect. To be noted: SET-2 AML cells viability, CellTiter-Glo luminescence, 48 h; viability: stronger effect = lower value, concentration not given here. A digest of the protocol: (§1)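 AML cell lines seeded at 500 cells/well, treated with 11-point dose curves for 48 h. Viability by CellTiter-Glo luminescence, normalised to DMSO and empty wells; activity expressed as AUC and per-cell-line Z-transformed AUC.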
A general note: Cellular ATP, detected with luciferase, serves as a proxy for viable cell number.

Test [4] in a line: BET inhibitor-based combinations targeting novel dependencies in MECOM-rearranged (r) AML: OCI-AML3 cell line (AID 2202232). Note: nearly all actives have a fitted effect of over 35% in size. Note: potency is the fitted concentration of half-maximal effect. Conditions: Potency: OCI-AML3 viability. In a few lines: as §1
Test [5] is described as follows: BET inhibitor-based combinations targeting novel dependencies in MECOM-rearranged (r) AML: MV-4-11 cell line (AID 2202233). Note: nearly all actives have a fitted effect of over 45% in size. Note: potency is the fitted concentration of half-maximal effect. A digest of the protocol:
(§2)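 Cells at 500/well were exposed for 48 hr to MIPE v5.0 drugs as 11-point dose curves. Viability was read by CellTiter-Glo luminescence and normalized to DMSO and empty-well controls. Activity was expressed as AUC and per-cell-line Z-AUC.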

A short description of test [6]: BET inhibitor-based combinations targeting novel dependencies in MECOM-rearranged (r) AML: HNT-34 cell line (AID 2202234). Note: nearly all actives have a fitted effect of over 35% in size. Note: potency is the fitted concentration of half-maximal effect. A digest of the protocol: as §2
A short description of test [7]: BET inhibitor-based combinations targeting novel dependencies in MECOM-rearranged (r) AML: AML-191 cell line (AID 2202236; note: nearly all actives have a fitted effect of over 35% in size; note: potency is the fitted concentration of half-maximal effect). A digest of the protocol:
as §1

Test [8] in a line: BET inhibitor-based combinations targeting novel dependencies in MECOM-rearranged (r) AML: AML-194 cell line (AID 2202237; note: nearly all actives have a fitted effect of over 40% in size; note: potency is the fitted concentration of half-maximal effect). A digest of the protocol: as §1
Test [9] in a line: BET inhibitor-based combinations targeting novel dependencies in MECOM-rearranged (r) AML: UCSD-AML1 cell line (AID 2202235). Note: nearly all actives have a fitted effect of over 40% in size. Note: potency is the fitted concentration of half-maximal effect. A digest of the protocol: as §2

Records with an inconclusive call do not appear. Values without a mark were called inactive. Activity calls are given as the source filed them. Calls come from the whole dose curve; as a rule, active = well fitted curve in the direction sought with a large enough effect; inconclusive = small, poorly fitted or top-dose-only effect, or another doubt; inactive = no such curve, though single readings can be large; an effect the other way counts as inactive or inconclusive.

Consider `CCn1cc(-c2ccnc3[nH]c(-c4cccc(CN(C)C)c4)cc23)c(-c2ccc(NC(=O)N(C)C)cc2)n1`, for which the Potency result in test [1] and in test [2] was “inactive” each time. The Potency in test [3] was 16.6 µM (active); in test [4], 8.33 µM (active); in test [5] it was 0.186 µM (active); in test [6], 3.32 µM (active); in [7], 5.25 µM (active); in test [8], 5.9 µM (active).
Turning to `Cc1nnc(C[C@@H]2C=C(c3ccc(Cl)cc3)c3ccccc3-n3c(C)nnc32)o1`, the Potency result in [1] and in [2] was “inactive” in each case. For the same compound, the Potency in test [3] was 0.662 µM (active); in test [4], 0.332 µM (active); in test [5] it was 0.235 µM (active); in test [9], 2.09 µM (active); in test [7], 3.32 µM (active).
On to `C[C@H]1[C@@H](OC(=O)CCC(=O)O)O[C@@H]2O[C@@]3(C)CC[C@@H]4[C@H](C)CC[C@@H]1[C@@]24OO3`, for which the Potency result in test [1] and in test [2] was “inactive” throughout. The Potency in test [3] was 3.72 µM (active); in test [4], 4.17 µM (active); in test [5], 1.66 µM (active); in test [6] it was 2.95 µM (active); in test [9] it was 8.33 µM (active); in test [7], 5.25 µM (active). Further, the Potency in [8] is 9.34 µM (active).
Take `CC(C)c1c(-c2ccccc2)nc2c(C#N)c[nH]n2c1=O`: the Potency entry in [1], in test [2], in [4], in test [5], in test [6] and in test [7] was “inactive” in each case. Moreover, the Potency entry in test [8] was “inactive”. Also, in test [3], the viability was 118%.
As to `C[C@H]1[C@H](C)CC[C@]2(C(=O)O)CC[C@]3(C)C(=CC[C@@H]4[C@@]5(C)C[C@@H](O)[C@H](O)[C@@](C)(CO)[C@@H]5CC[C@]43C)[C@H]12`, the Potency result in [1], in [2], in test [4], in test [5], in test [7] and in test [8] was “inactive” in each case. Besides, the viability in test [3] is 104%.
In the case of `CO[C@H]1C[C@@H]2CC[C@@H](C)[C@@](O)(O2)C(=O)C(=O)N2CCCC[C@H]2C(=O)O[C@H]([C@H](C)C[C@@H]2CC[C@@H](OC(=O)C(C)(CO)CO)[C@H](OC)C2)CC(=O)[C@H](C)/C=C(\C)[C@@H](O)[C@@H](OC)C(=O)[C@H](C)C[C@H](C)/C=C/C=C/C=C/1C`, the Potency entry in [1] and in test [2] was “inactive” throughout. In test [3], the Potency is 0.091 µM (active).
In the case of `COCCNCCCn1c(C(=O)CF)c(-c2ccc(C)cc2)c2c(N)ncnc21`, the Potency entry in [1], in [2], in test [9] and in test [8] was “inactive” throughout. For the same compound, the viability in test [3] was 101%. Besides, the Potency is 0.059 µM (active) in test [4] and 3.32 µM (active) in test [5].
Consider `COC(=O)N[C@@H](C)CNc1nccc(-c2cn(C(C)C)nc2-c2cc(Cl)cc(NS(C)(=O)=O)c2F)n1`, for which the Potency entry in test [1] and in [2] was “inactive” each time. The Potency in [3] is 2.63 µM (active); in test [4], 1.66 µM (active); in test [5] it was 2.35 µM (active); in test [6] it was 0.833 µM (active); in [9], 2.63 µM (active); in test [7] it was 1.66 µM (active). Besides, in test [8], the Potency was 2.09 µM (active).
For the compound `COc1ccccc1-c1cccc(-c2c(O)c3cc(C#N)c(Cl)cc3[nH]c2=O)c1`, the Potency entry in [1], in test [2], in test [4], in test [5], in test [6] and in [9] was “inactive” in each case. For the same compound, the Potency entry in [7] and in test [8] was “inactive” each time. In test [3], the viability was 99.8%.
Consider `CN1CC[C@@H](c2c(O)cc(O)c3c(=O)cc(-c4ccc(C(F)(F)F)cc4Cl)oc23)[C@@H]1CO`, for which the Potency entry in [1] and in test [2] was “inactive” in each case. For the same compound, the Potency in test [5] was 20.9 µM (active).
For `CN1CCN(C2CCC(n3cc(-c4ccc(Oc5ccccc5)cc4)c4c(N)ncnc43)CC2)CC1` (stereo not drawn), the Potency entry in test [1] and in test [2] was “inactive” each time. The Potency in test [3] was 20.9 µM (active); in [4], 13.2 µM (active); in [9], 7.42 µM (active); in test [7], 9.34 µM (active); in test [8] it was 8.33 µM (active).
For `Cn1c(NC[C@@H](N)Cc2ccccc2)nc(-c2ccncc2)c(-c2ccc3ccccc3c2)c1=O`, the Potency entry in [1] and in [2] was “inactive” throughout. For the same compound, the Potency in test [4] is 20.9 µM (active); in [5], 20.9 µM (active); in [6] it was 26.3 µM (active); in test [8] it was 26.3 µM (active).
Consider `O=C(O)C1=CO[C@@H](O[C@@H]2O[C@H](CO)[C@@H](O)[C@H](O)[C@H]2O)[C@@H]2C(CO)=CC[C@H]12`, for which the Potency result in [1], in test [2], in test [6], in test [9], in [7] and in test [8] was “inactive” in each case. The viability in [3] was 118%.
Regarding `C[C@H](CN(C)C)Oc1nc(Nc2cc3cccc(Cl)c3cn2)cnc1C#N`, the Potency entry in test [1] and in test [2] was “inactive” in each case. The Potency in [4] was 4.68 µM (active).
Regarding `COc1cc2c(cc1OC(C)C)[C@H](c1ccc(Cl)cc1)N(c1ccc(N(C)CC3CCC(N4CCN(C)C(=O)C4)CC3)cc1)C(=O)C2` (stereo partly drawn), the Potency entry in test [1] and in [2] was “inactive” each time. Also, the Potency in test [4] is 11.8 µM (active); in [5], 2.35 µM (active); in [6], 3.72 µM (active); in test [9], 4.68 µM (active); in test [7] it was 5.9 µM (active); in [8], 10.5 µM (active).
On to `O=C(O)c1ccc(CN2CCC(CN[C@@H]3C[C@H]3c3ccccc3)CC2)cc1`, for which the Potency result in test [1], in test [2], in [6] and in test [7] was “inactive” each time. Also, the figures for the Potency in test [3] and in test [9] were 0.186 µM (active) and 0.209 µM (active), respectively.
As to `C[C@@H]1CC(=O)Nc2cccc(-c3cnn(C(C)(C)C)c3)c2N1`, the Potency entry in test [1] and in test [2] was “inactive” each time. In addition, the Potency was 18.6 µM (active) in test [4], 16.6 µM (active) in test [5], 14.8 µM (active) in [9] and 16.6 µM (active) in [7].
On to `Cc1ccc(NC(=O)c2ccc(CN3CC[C@H](N(C)C)C3)c(C(F)(F)F)c2)cc1Nc1nccc(-c2cncnc2)n1`, for which the Potency entry in test [1] and in [2] was “inactive” in each case. The Potency is 2.04 µM (active) in [4], 8.11 µM (active) in [5] and 14.4 µM (active) in test [8].

As a reminder, the viability is a read-out of living cells in per cent, often relative to untreated cells.
